Screening data deposited in PubChem by ICCB-Longwood Screening Facility, Harvard Medical School.
Vaccinia pol inh = blocks vaccinia virus processive DNA synthesis | in vitro processive DNA synthesis, absorbance read-out; active compounds read low | normalized absorbance, % (no concentration beside the values) | 46,000 compounds, 0.94% hits | AID 493162; in the data active = normalized absorbance mostly below about 85%, no sharp cut-off; inactive = mostly above about 86%
Active calls of the source: *. Shown is part of a subset that was picked to be rich in hits.

For COc1ccc(CNc2ncn[nH]2)cc1OC the results were Vaccinia pol inh 82*.
Screening COC(=O)COc1ccc2c(c1)C(=NO)c1cc(OCC(=O)OC)ccc1-2 returned Vaccinia pol inh 100.
CC(Oc1ccc(-c2ccccc2)c(F)c1)c1ccnc(N)n1 (centres undefined) was read as Vaccinia pol inh 96.
`O=c1n(CCCN2CCN(c3cccc(Cl)c3)CC2)nc2ccccn12` gave Vaccinia pol inh 15*.
CCn1c(=O)c(C(=O)NC)c(O)c2ccccc21 was read as Vaccinia pol inh 100.
For O=C(O)CSc1ncnc2scc(-c3ccc(Br)cc3)c12 the results were Vaccinia pol inh 68*.
Screening CCOC(=O)N1CCC(N2C(=O)c3ccc(C(=O)O)cc3C2=O)CC1 returned Vaccinia pol inh 102.
`Cc1ccc(C)n1C(CC(=O)O)C1CCCCC1` (centres undefined) gave Vaccinia pol inh 70*.
O=C(c1ccccc1)c1nc2ccccc2s1 was read as Vaccinia pol inh 101.
Screening CC(C)(C)Nc1nc(NC(C)(C)C)nc(N2CCNCC2)n1 returned Vaccinia pol inh 100.
`CCN1C(=O)/C(=C\c2ccc(N(C)C)cc2Cl)OC1=S` gave Vaccinia pol inh 100.
Screening Cc1ccnc(NC(=O)c2cccs2)c1 returned Vaccinia pol inh 100.
Screening CC(=O)Nc1ccc(Cl)c(Cl)c1 returned Vaccinia pol inh 99.
Fc1ccc(C(c2ccccc2)(c2ccccc2F)n2ccnc2)cc1 (centres undefined) was read as Vaccinia pol inh 99.
`CC[n+]1ccc(C)c2ccccc21` gave Vaccinia pol inh 99.
N#Cc1c(N)n(CCN)c2nc3ccccc3nc12 was read as Vaccinia pol inh 85*.
Cc1cc2nc(-c3ccc(Cl)nc3)[nH]c2cc1C was read as Vaccinia pol inh 101.
COc1ccc(-c2cc(=NC(CC(C)C)C(=O)O)c3cc(C)ccc3o2)cc1 (centres undefined) was read as Vaccinia pol inh 98.
Screening C=C(NCc1ccco1)c1ccc(Cl)cc1 returned Vaccinia pol inh 104.
For CC(C)(C)NC(=O)N1CCN(c2nc(-c3ccccc3)ns2)CC1 the results were Vaccinia pol inh 66*.
Screening CCOC(=O)CN1C(=O)/C(=C/c2ccccc2)SC1=S returned Vaccinia pol inh 82*.
`C[n+]1ccc(/C=C/c2ccc3c(c2)OCO3)c2ccccc21` gave Vaccinia pol inh 60*.
Screening Cc1ccc(Cn2cnc3c(cnn3C)c2=O)cc1 returned Vaccinia pol inh 98.
Screening COc1ccc(OCC2c3cc(OC)c(OC)cc3CCN2C(=O)C(C)C)cc1 (centres undefined) returned Vaccinia pol inh 96.
Screening Cc1cc(NCc2ccco2)c2ccccc2n1 returned Vaccinia pol inh 100.
`O=C(Oc1ccc2sc(=O)oc2c1)c1cccs1` gave Vaccinia pol inh 101.
For CCOC(=O)c1c(NC(=O)CCN2CCOCC2)sc(C)c1-c1ccccc1 the results were Vaccinia pol inh 82.
For COc1ccccc1NC(=O)c1cc(S(=O)(=O)N2CCCCC2)ccc1F the results were Vaccinia pol inh 100.
CCCOC(=O)c1c(N)sc2c1CCCC2 was read as Vaccinia pol inh 100.
`O=C(COc1ccccc1)Nc1cccc(-c2nc3cccnc3s2)c1` gave Vaccinia pol inh 98.
`COc1ccc2cc3cc(C(=O)NCCN4CCN(c5ccccc5F)CC4)sc3nc2c1` gave Vaccinia pol inh 102.
`Cc1ccc(C(=O)NCCN2CCCC2)cc1` gave Vaccinia pol inh 100.
Screening Cc1cc(N)cc2[nH]c(-c3ccc(N)cc3)nc12 returned Vaccinia pol inh 60*.
CC(C)c1nnc(NC(=O)c2ccc(-c3ccccc3)cc2)s1 was read as Vaccinia pol inh 94.
Nc1ccc(-c2cnc(-c3ccc(N)cc3)nc2)cc1 was read as Vaccinia pol inh 100.
For COc1ccc(-c2nc(C)c(CCNS(=O)(=O)N(C)C)s2)cc1 the results were Vaccinia pol inh 102.
Screening O=C(OCC(=O)N1c2ccccc2Sc2ccccc21)c1ccco1 returned Vaccinia pol inh 100.
Screening Nc1sc(-c2ccccc2)c(Cc2ccccc2)c1C(=O)O returned Vaccinia pol inh 90*.
O=C(O)CCCC(=O)c1ccccc1 was read as Vaccinia pol inh 100.
For Oc1ccc(Br)cc1C=NCC12CCC3CC(CC(C3)C1)C2 the results were Vaccinia pol inh 100.
Screening Oc1ccc(N=Cc2ccccc2)cc1-c1nc2ccccc2s1 returned Vaccinia pol inh 84*.
Screening COC(=O)c1ccc(Oc2coc3cc(O)ccc3c2=O)cc1 returned Vaccinia pol inh 92.
CCc1cccc(OCC(=O)O)c1 was read as Vaccinia pol inh 85.
For O=S(=O)(Cc1cccc(C(F)(F)F)c1)Cc1nc(-c2ccc(C(F)(F)F)cc2)cs1 the results were Vaccinia pol inh 99.
Screening CN1/C(=C\C=C2C(=O)c3ccccc3C2=O)Sc2ccccc21 returned Vaccinia pol inh 104.
Screening COc1ccc(C(=O)CSc2nc3ccccc3s2)cc1 returned Vaccinia pol inh 90.
Screening CC(C)(C)C(=O)Nc1ccc(O)c(-c2nc3ccccc3s2)c1 returned Vaccinia pol inh 99.
`O=C(NC1CCCCCC1)c1csc2c1CCCC2` gave Vaccinia pol inh 104.
CCOC(=O)c1c(C)n(Cc2ccccc2)c2ccc(OC(C)=O)cc12 was read as Vaccinia pol inh 100.
`NC(=O)CN(Cc1ccccc1F)S(=O)(=O)c1ccc(Cl)cc1` gave Vaccinia pol inh 100.
Screening O=C(c1cnoc1)c1cc(Cl)cc(Cl)c1O returned Vaccinia pol inh 94.
`CCCC(C#N)c1ccc(Cl)cc1Cl` (centres undefined) gave Vaccinia pol inh 100.
For CC1(C)OC(=O)N(CC(=O)Nc2ccc(F)cc2)C1(C)O (centres undefined) the results were Vaccinia pol inh 99.
O=C(O)C1Sc2c(sc(=O)n2Cc2ccccc2)C2c3ccccc3OC(=O)C12 (centres undefined) was read as Vaccinia pol inh 98.
Screening COC(=O)c1c2c(n3ccc(C)cc13)C(=O)c1ccccc1C2=O returned Vaccinia pol inh 96.
O=C1NC(=O)C(Cc2ccccc2)S1 (centres undefined) was read as Vaccinia pol inh 79*.
Screening Cc1c(C(=O)NCc2ccco2)cc(-c2ccccc2)n1CCSCc1c(F)cccc1Cl returned Vaccinia pol inh 100.
`COc1ccc(S(=O)(=O)Cc2ccc(C(=O)N3CCOCC3)o2)cc1` gave Vaccinia pol inh 98.
`Cn1nnnc1SCC1=C(C(=O)O)N2C(=O)C(NC(=O)C(O)c3ccccc3)C2SC1` (centres undefined) gave Vaccinia pol inh 64*.
Screening Cc1ccccc1OCC(=O)Nc1ncccn1 returned Vaccinia pol inh 95.
`O=C1CSCN1c1ccc(Oc2ccccc2)cc1` gave Vaccinia pol inh 88.
For O=C(O)c1ccc(CSCc2c(F)cccc2Cl)o1 the results were Vaccinia pol inh 94.
Screening O=C1c2cccc3cccc(c23)C(=O)N1NCCO returned Vaccinia pol inh 80*.
`O=C1N[C@H](C(=O)O)C1Cc1ccccc1` (some centres undefined) gave Vaccinia pol inh 99.
